This is a sample that favours compounds with a hit; in the whole collection about 2.1% have one here.
AF4-AF9 inh – inhibitors of AF4 peptide binding to AF9, primary screen, biochemical, AlphaScreen, biotin-AF4 peptide, FLAG-AF9, single point; inhibition, % at 10 µM; AID 651704, 2012; 350,000 tested, 0.47% active; Protein AF-9 (Homo sapiens), P42568;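 active means every replicate reaching a set inhibition limit, whatever the replicate mean, cut at about 25% in these data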
Target sequence (P42568 whole entry, looked up): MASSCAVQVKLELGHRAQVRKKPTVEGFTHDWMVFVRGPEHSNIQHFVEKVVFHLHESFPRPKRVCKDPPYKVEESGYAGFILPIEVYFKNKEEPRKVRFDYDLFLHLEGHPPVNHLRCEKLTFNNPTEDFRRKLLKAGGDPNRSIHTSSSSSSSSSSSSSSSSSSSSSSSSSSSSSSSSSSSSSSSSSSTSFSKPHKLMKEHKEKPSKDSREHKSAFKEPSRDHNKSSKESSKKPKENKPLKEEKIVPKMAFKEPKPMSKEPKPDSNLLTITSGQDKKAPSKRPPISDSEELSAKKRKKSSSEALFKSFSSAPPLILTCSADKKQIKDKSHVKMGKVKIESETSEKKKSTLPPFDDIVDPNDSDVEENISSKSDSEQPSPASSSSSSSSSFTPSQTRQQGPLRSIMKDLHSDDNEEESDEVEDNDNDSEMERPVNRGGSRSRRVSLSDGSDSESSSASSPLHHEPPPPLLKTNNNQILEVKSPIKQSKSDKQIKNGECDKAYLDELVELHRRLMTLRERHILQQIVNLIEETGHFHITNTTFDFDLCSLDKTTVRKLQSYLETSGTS
PGC1a acetyl inh – inhibitors of PGC1a acetylation signal, primary screen, cell-based, U2OS, AlphaScreen, inhibitor mode. AlphaScreen anti-acetyl-lysine; with virally co-expressed GCN5 acetyltransferase. inhibition, % at 15.6 µM. 350,000 tested, 0.17% active. AID 651687, 2012;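 active means every replicate shows inhibition of at least 40%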
HIV Env fusion – inhibitors of HIV-1 Env-driven cell-cell fusion, primary screen, HeLa-JRFL effector, CEM21 target cells, luciferase. AID 651610, 2012. inhibition, % at 12.3 µM. 360,000 tested, 1.1% active;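 active means mean replicate inhibition score of at least 50 and every replicate individually at or above 50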
NSD2 HMT inh – NSD2 histone methyltransferase inhibitors, primary screen, biochemical, AlphaScreen, single concentration, set 2; Histone-lysine N-methyltransferase NSD2 (Homo sapiens), O96028; NSD2 peptide methylation, 120 min; inhibition, % at 12.5 µM; 310,000 tested, 0.54% active; in the data active means inhibition above about 50%
INS-1E GSIS act – GLuc luminescence reporter in INS-1E cells, primary screen for activators of glucose-dependent secretion of insulin. activation, % at 16.6 µM. INS-1E GLuc reporter insulin secretion, 2-3 h. AID 743287, 2014. 370,000 tested, 0.61% active;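 active means lowest replicate activation of at least 40%, so every replicate reaches that level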
Of the large screens only hits and unclear results are named; the others gave an inactive call; [ ] = remark or other dose.

Cc1ccc(NC(=O)c2ccc(COc3ccc4c(c3)CCC4)cc2)c(C)c1	INS-1E GSIS act 111.1 (no result: AF4-AF9 inh, PGC1a acetyl inh)
COc1ccc(CNC(=O)c2nc(S(=O)(=O)Cc3ccccc3)ncc2Cl)cc1	INS-1E GSIS act 59
Cc1ccc(CNC(=O)c2cc3c(C)nc4ccccc4c3o2)cc1	none (no result: PGC1a acetyl inh, NSD2 HMT inh)
COc1ccc(CC(=O)Nc2nnc(SCC(=O)NCc3ccco3)s2)cc1OC	none
CC1CN(Cc2c(O)ccc3c(=O)c(-c4ccccc4)coc23)CC(C)O1 (centres undefined)	none
CC(=O)c1c2c3c(cccc3n(C)c1=O)C(=O)c1ccccc1-2	none (no result: AF4-AF9 inh, PGC1a acetyl inh, HIV Env fusion, INS-1E GSIS act)
O=C(NC(=S)NC1CCSC1=O)c1ccccc1Cl (centres undefined)	none (no result: AF4-AF9 inh, INS-1E GSIS act)
Nc1cccc2nsnc12	none
CN(C)c1ccc(C=c2c3ccccc3n3c2cc(-c2ccc(Cl)cc2)[n+]3C)cc1	AF4-AF9 inh 58 (no result: PGC1a acetyl inh, NSD2 HMT inh)
CCn1cc(C(=O)Nc2ccc(C)cc2[N+](=O)[O-])c(C)n1	none
COc1ccc(S(=O)(=O)Nc2ccc3c(c2)C(=O)N([C@H](C)CO)C[C@H](C)[C@H](CN(C)S(=O)(=O)c2cccs2)O3)cc1	none (no result: NSD2 HMT inh)
CC(C)(C)C1=Nn2c(nnc2C2CCCCC2)SC1	INS-1E GSIS act 80.9 (no result: AF4-AF9 inh)
Cc1cc(/C=C\c2ccccc2)nc2ccccc12	AF4-AF9 inh 26 (no result: PGC1a acetyl inh)
CN1C(=O)c2cc(NS(=O)(=O)c3ccc(Cl)cc3)ccc2OC[C@@H]2O[C@H](CC(=O)N3CCc4ccccc4C3)CC[C@@H]21	none (no result: NSD2 HMT inh)
COc1ccc(N2C(=O)C3CCCN3C2=O)cc1 (centres undefined)	none (no result: NSD2 HMT inh)
CCCCCCCCC#Cc1nc(C)ccc1OC	INS-1E GSIS act 56 (no result: NSD2 HMT inh)
COc1ccc2c3c([nH]c2c1)[C@@H](CO)N(C(=O)C1CCC1)CC31CCN(C)CC1	none (no result: PGC1a acetyl inh, HIV Env fusion, NSD2 HMT inh)
COc1cccc(S(=O)(=O)N[C@H]2CC[C@H](CC(=O)NCc3ccncc3)O[C@H]2CO)c1	none (no result: AF4-AF9 inh, NSD2 HMT inh)
CCOc1ccc2c(c1)C(NC(C)=O)C(=O)N2CCN1CCOCC1 (centres undefined)	AF4-AF9 inh 25.0 (no result: NSD2 HMT inh)
CC1=CN2C(=N)/C(=C/c3cn(CCCOc4ccccc4C)c4ccccc34)C(=O)N=C2S1	INS-1E GSIS act 47 (no result: AF4-AF9 inh, PGC1a acetyl inh)
Cc1ccc(NC(=O)COC(=O)COc2ccc(Cl)cc2C)c([N+](=O)[O-])c1	none (no result: AF4-AF9 inh, HIV Env fusion)
CCN(C[C@H]1N[C@@](C)(C(=O)OC)[C@H]2C(=O)N(Cc3ccccc3)C(=O)[C@@H]12)S(=O)(=O)c1ccc(OC)cc1	HIV Env fusion inconclusive (no result: PGC1a acetyl inh, NSD2 HMT inh)
COc1cccc(N=C2SC(C(=O)Nc3ccccc3F)CC(=O)N2C)c1 (centres undefined)	none (no result: AF4-AF9 inh, HIV Env fusion)
NS(=O)(=O)c1ccc(CCNc2nc3c(-c4cccc(F)c4)nnn3c3ccccc23)cc1	INS-1E GSIS act 59 (no result: AF4-AF9 inh)
COc1ccc(CCNC(=O)[C@@H]2c3ccccc3C(=O)N(CC34CC5CC(CC(C5)C3)C4)[C@H]2c2ccc(CO)cc2)cc1	none (no result: NSD2 HMT inh, INS-1E GSIS act)
Oc1ccc(-c2nccc(-c3ccc(Br)cc3)n2)cc1	none
COc1ccc(NC(=O)/C(Cl)=C(/Cl)S(=O)(=O)Cc2ccccc2)cn1	PGC1a acetyl inh 64 (no result: AF4-AF9 inh, HIV Env fusion, NSD2 HMT inh, INS-1E GSIS act)
Cc1cc(C(=O)Nc2cccc3c2O[C@H](CN(C)Cc2ccc(C(=O)O)cc2)[C@@H](C)CN([C@@H](C)CO)C3=O)n(C)n1	none (no result: HIV Env fusion, NSD2 HMT inh)
CCCNC(=O)N1CC2(CN(CC3CCCCC3)C2)c2c(n(C)c3cc(OC)ccc23)[C@@H]1CO	AF4-AF9 inh 33 (no result: HIV Env fusion, NSD2 HMT inh)
Cc1sc2nc(C(C)C)nc(SCC(=O)N3CCN(C(=O)c4ccco4)CC3)c2c1C	HIV Env fusion 62 (no result: AF4-AF9 inh, INS-1E GSIS act)
Cn1c(=O)c2c(ncn2Cc2ccc(Cl)c(Cl)c2)n(C)c1=O	HIV Env fusion 66 (no result: AF4-AF9 inh, PGC1a acetyl inh)
Cc1cc(Cl)c(S(=O)(=O)N2CCSCC2)cc1OCC(=O)NC1CCCCC1	HIV Env fusion 93 (no result: AF4-AF9 inh, INS-1E GSIS act)
CCOc1ccc(-c2cc(N)n(S(=O)(=O)c3cccc4nsnc34)n2)cc1	HIV Env fusion 64
CCOC(=O)C1=CCN(S(=O)(=O)c2ccccc2Cl)C1c1ccc(C)cc1 (centres undefined)	none (no result: NSD2 HMT inh)
CCc1ccc(NC(=O)CSc2nc(=O)n(CCCN(C)C)c3c2CCC3)cc1	none
Cn1c(SCc2nc3ccccc3c(=O)[nH]2)nnc1-c1ccco1	none (no result: AF4-AF9 inh, HIV Env fusion)
C[C@@H]1CN([C@H](C)CO)C(=O)c2cc(NS(=O)(=O)c3ccc(F)cc3)ccc2O[C@H]1CN(C)Cc1ccc(C(F)(F)F)cc1	PGC1a acetyl inh inconclusive, HIV Env fusion 72[16.7 µM] (no result: NSD2 HMT inh)
CN(C)c1ccc(C=c2c3cc([N+](=O)[O-])ccc3n3c2cc(-c2ccccc2)[n+]3C)cc1	AF4-AF9 inh 55 (no result: PGC1a acetyl inh)
CCN1CCN(S(=O)(=O)c2cc(OCC(=O)NC3CCCCC3)c(C)cc2Cl)CC1	none (no result: AF4-AF9 inh)
CC(=O)Nc1ccc(S(=O)(=O)N2CCN(CCCOc3ccccc3Cl)CC2)cc1	none (no result: AF4-AF9 inh, PGC1a acetyl inh, INS-1E GSIS act)
CN(C)CC#Cc1ccc([C@@H]2[C@H](CO)N3CCCCN(CC4CC4)C[C@@H]23)cc1	AF4-AF9 inh 27 (no result: HIV Env fusion, NSD2 HMT inh)
O=C(COC(=O)c1cc(S(=O)(=O)N2CCCCC2)ccc1N1CCOCC1)c1ccc(Cl)cc1	none (no result: PGC1a acetyl inh)
CCN(CC)S(=O)(=O)c1ccc(N2CCCC2)c(NC(=O)Cc2cc(OC)c(OC)c(OC)c2)c1	HIV Env fusion 96.9 (no result: PGC1a acetyl inh)
CN1C/C(=C/c2ccncc2)C(=O)/C(=C/c2ccncc2)C1	none
CN(C)/C=N/c1c(C#N)cnn1-c1ccccc1	none (no result: HIV Env fusion)
Cc1ccc(C(=O)OCC(=O)N2CCOCC2)cc1	none
CCOC(=O)COc1ccc(C2NC(C(=O)O)CS2)cc1 (centres undefined)	none (no result: AF4-AF9 inh, HIV Env fusion, INS-1E GSIS act)
O=[N+]([O-])c1ccccc1Nc1c2ccccc2nc2ccccc12	HIV Env fusion 62 (no result: PGC1a acetyl inh)
N#Cc1ccc(-c2ccc3c(c2)[C@@H]2[C@@H](CCN2C(=O)C2CCCC2)[C@@H](CO)N3)cc1	INS-1E GSIS act 41 (no result: PGC1a acetyl inh, HIV Env fusion, NSD2 HMT inh)
COc1ccc(S(=O)(=O)NC2CCCCC2)cc1C	INS-1E GSIS act 42.9 (no result: HIV Env fusion)
O=C(NCC(F)(F)F)[C@@H]1c2ccccc2C(=O)N(CC23CC4CC(CC(C4)C2)C3)[C@H]1c1ccc(CO)cc1	HIV Env fusion 74.2[16.7 µM] (no result: NSD2 HMT inh, INS-1E GSIS act)
CC(C)(C)c1ccc(C(=O)N2CCCCCC2=O)cc1	HIV Env fusion 91 (no result: AF4-AF9 inh, PGC1a acetyl inh, INS-1E GSIS act)

Source: PubChem
